# Laboratory results from publication PMC7862700, “An all-to-all approach to the identification of sequence-specific readers for epigenetic DNA modifications on cytosine”.
# How the values were obtained:
# Assay in all cases: DAPPL (digital affinity profiling via proximity ligation, sequencing); 10 mM Tris-HCl pH 7.5, 50 mM NaCl, 1 mM DTT, 4% glycerol, room temperature, 30 min; GST-TFs on glutathione beads, 16-mer random dsDNA library, 0.1% formaldehyde crosslink after washing; high values mean tight binding
# FEV = target: T1, FEV (Homo sapiens, UniProt Q99581 1-238); conditions: protein: recombinant; tags: N-terminal GST; dsDNA, one strand shown
# T1 sequence: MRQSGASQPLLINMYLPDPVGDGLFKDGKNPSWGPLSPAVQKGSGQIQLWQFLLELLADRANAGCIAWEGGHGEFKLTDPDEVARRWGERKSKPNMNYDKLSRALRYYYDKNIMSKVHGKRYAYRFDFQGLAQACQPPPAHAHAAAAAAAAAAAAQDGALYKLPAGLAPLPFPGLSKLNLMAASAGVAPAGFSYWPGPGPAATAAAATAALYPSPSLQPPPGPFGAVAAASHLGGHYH
# Procedure, shortened: (§1)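 In yeast, human transcription factors were expressed with a GST fusion, then pulled down on glutathione beads and given DNA barcodes. Pooled with a tag-only sample, they were exposed to 200 nmole of a 16-mer random double-stranded DNA library (Tris/NaCl/DTT/glycerol buffer, room temperature, 30 min), washed, crosslinked with 0.1% formaldehyde, proximity-ligated using BsaI/T4 ligase for 1 h at 37 °C, PCR-amplified and read on an Illumina NextSeq500. Each hexamer's frequency of reads for a factor, divided by the matching frequency for the tag-only sample, gives the binding signal.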
# ETV5 = ETV5 (Homo sapiens, UniProt P41161 1-510); conditions: protein: recombinant; tags: N-terminal GST; dsDNA, one strand shown
# Procedure, shortened: as §1
# HSF1 = HSF1 (Homo sapiens, UniProt Q00613 1-529); conditions: protein: recombinant; tags: N-terminal GST; chain copies: 3; dsDNA, one strand shown
# Procedure, shortened: as §1
# SPIC = target: T2, SPIC (Homo sapiens, UniProt Q8N5J4 1-248); conditions: protein: recombinant; tags: N-terminal GST; dsDNA, one strand shown
# T2 sequence: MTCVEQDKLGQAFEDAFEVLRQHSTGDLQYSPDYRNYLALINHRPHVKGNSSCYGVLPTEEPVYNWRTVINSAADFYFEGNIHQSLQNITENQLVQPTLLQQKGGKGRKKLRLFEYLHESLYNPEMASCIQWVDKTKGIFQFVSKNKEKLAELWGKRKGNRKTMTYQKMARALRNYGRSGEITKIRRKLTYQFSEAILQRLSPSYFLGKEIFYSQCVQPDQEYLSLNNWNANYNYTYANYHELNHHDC
# Procedure, shortened: as §1
# ELF4 = ELF4 (Homo sapiens, UniProt Q99607 1-663); conditions: protein: recombinant; tags: N-terminal GST; dsDNA, one strand shown
# Procedure, shortened: as §1
# ELK4 = target: T3, ELK4 (Homo sapiens, UniProt P28324-2 1-405); conditions: protein: recombinant; tags: N-terminal GST; dsDNA, one strand shown
# T3 sequence: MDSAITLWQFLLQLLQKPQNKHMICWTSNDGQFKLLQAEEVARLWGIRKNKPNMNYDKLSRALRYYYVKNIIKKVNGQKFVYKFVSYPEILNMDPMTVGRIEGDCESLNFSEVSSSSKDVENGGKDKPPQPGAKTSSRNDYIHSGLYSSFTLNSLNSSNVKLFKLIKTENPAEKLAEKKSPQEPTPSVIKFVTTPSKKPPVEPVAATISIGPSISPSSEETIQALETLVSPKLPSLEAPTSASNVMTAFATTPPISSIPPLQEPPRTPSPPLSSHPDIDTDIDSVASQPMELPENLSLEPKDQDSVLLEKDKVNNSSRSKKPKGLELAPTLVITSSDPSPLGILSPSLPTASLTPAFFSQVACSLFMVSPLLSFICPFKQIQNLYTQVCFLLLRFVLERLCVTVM
# Procedure, shortened: as §1
# ETV2 = target: T4, ETV2 (Homo sapiens, UniProt O00321 1-342); conditions: protein: recombinant; tags: N-terminal GST; dsDNA, one strand shown
# T4 sequence: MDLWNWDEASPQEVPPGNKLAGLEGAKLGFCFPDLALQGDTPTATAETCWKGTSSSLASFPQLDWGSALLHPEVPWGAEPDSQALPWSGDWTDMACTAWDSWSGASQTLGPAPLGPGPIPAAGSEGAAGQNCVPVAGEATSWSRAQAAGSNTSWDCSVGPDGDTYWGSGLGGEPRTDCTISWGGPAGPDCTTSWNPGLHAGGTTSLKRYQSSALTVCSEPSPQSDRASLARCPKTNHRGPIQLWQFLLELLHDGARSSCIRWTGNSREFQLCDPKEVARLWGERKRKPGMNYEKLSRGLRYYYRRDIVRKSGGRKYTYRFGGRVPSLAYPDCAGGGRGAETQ
# Procedure, shortened: as §1
# ELF3 = target: T5, ELF3 (Homo sapiens, UniProt P78545 1-371); conditions: protein: recombinant; tags: N-terminal GST; dsDNA, one strand shown
# T5 sequence: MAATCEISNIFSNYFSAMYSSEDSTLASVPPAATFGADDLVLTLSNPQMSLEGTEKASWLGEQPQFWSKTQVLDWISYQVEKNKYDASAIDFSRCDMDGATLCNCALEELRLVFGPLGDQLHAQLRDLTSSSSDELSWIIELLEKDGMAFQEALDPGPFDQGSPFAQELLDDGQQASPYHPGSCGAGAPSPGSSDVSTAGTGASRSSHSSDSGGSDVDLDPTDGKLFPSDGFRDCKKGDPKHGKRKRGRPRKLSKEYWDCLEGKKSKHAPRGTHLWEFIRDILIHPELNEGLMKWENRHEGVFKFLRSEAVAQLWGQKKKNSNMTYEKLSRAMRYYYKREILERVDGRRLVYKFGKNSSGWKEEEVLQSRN
# Procedure, shortened: as §1
# CRX = CRX (Homo sapiens, UniProt O43186 1-299); conditions: protein: recombinant; tags: N-terminal GST; dsDNA, one strand shown
# Procedure, shortened: as §1
# ETV1 = ETV1 (Homo sapiens, UniProt P50549 1-477); conditions: protein: recombinant; tags: N-terminal GST; dsDNA, one strand shown
# Procedure, shortened: as §1
# ERF = target: T6, ERF (Homo sapiens, UniProt P50548 1-548); conditions: protein: recombinant; tags: N-terminal GST; dsDNA, one strand shown
# T6 sequence: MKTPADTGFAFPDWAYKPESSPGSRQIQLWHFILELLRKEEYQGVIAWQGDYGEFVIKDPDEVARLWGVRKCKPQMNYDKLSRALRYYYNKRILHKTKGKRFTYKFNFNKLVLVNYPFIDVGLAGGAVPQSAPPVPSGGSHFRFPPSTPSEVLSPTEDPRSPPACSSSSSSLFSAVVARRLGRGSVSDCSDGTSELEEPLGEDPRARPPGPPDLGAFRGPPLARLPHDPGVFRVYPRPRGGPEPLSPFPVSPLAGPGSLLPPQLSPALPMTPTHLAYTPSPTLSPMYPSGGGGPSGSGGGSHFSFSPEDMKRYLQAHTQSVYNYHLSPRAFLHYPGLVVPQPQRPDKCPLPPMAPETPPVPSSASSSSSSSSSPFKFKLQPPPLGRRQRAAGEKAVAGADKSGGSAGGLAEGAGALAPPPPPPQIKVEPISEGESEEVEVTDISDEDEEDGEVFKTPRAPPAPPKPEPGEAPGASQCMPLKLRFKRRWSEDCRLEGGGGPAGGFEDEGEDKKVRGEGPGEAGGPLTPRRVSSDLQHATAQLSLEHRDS
# Procedure, shortened: as §1
# ETV3L = target: T7, ETV3L (Homo sapiens, UniProt Q6ZN32 1-361); conditions: protein: recombinant; tags: N-terminal GST; dsDNA, one strand shown
# T7 sequence: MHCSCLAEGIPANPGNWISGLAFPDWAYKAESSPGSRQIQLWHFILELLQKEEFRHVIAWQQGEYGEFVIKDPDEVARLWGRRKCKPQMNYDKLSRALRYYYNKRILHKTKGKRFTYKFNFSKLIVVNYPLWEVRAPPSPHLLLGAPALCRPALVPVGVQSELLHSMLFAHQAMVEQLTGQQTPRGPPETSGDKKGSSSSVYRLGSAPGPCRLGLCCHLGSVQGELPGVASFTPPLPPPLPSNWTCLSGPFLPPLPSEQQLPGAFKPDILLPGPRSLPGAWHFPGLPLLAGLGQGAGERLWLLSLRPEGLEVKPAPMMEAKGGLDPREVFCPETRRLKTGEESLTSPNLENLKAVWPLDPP
# Procedure, shortened: as §1
# ETS2 = target: T8, ETS2 (Homo sapiens, UniProt P15036 1-469); conditions: protein: recombinant; tags: N-terminal GST; dsDNA, one strand shown
# T8 sequence: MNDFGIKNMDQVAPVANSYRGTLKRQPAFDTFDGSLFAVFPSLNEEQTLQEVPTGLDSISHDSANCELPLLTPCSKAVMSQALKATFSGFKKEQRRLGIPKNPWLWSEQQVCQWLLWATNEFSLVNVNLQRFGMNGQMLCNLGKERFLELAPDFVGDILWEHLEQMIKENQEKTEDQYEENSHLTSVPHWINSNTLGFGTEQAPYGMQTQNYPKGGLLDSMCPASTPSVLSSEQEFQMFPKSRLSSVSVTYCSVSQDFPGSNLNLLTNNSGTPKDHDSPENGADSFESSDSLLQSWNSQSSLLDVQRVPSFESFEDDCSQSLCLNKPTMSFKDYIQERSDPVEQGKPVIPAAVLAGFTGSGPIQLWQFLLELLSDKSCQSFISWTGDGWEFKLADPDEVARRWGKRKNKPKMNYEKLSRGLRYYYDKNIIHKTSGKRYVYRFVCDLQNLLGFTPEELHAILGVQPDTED
# Procedure, shortened: as §1
# SPDEF = target: T9, SPDEF (Homo sapiens, UniProt O95238 1-335); conditions: protein: recombinant; tags: N-terminal GST; dsDNA, one strand shown
# T9 sequence: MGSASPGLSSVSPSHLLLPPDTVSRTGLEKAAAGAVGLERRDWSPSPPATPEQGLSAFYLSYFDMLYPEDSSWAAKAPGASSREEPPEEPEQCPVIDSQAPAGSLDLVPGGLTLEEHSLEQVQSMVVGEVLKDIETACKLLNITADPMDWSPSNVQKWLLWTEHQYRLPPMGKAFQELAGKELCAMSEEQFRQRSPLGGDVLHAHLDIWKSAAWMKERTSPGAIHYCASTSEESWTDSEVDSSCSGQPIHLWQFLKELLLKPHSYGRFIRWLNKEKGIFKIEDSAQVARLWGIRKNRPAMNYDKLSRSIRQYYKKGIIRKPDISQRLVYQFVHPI
# Procedure, shortened: as §1
# ETV7 = target: T10, ETV7 (Homo sapiens, UniProt Q9Y603 1-341); conditions: protein: recombinant; tags: N-terminal GST; dsDNA, one strand shown
# T10 sequence: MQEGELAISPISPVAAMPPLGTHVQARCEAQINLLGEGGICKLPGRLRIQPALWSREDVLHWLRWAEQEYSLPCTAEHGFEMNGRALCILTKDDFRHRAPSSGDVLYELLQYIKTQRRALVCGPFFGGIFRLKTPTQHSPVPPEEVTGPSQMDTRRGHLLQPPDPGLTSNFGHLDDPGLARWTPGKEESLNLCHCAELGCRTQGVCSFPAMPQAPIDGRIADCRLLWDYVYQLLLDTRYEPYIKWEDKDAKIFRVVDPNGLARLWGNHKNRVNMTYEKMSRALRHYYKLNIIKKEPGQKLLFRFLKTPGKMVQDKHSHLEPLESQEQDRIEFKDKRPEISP
# Procedure, shortened: as §1
# ELF5 = target: T11, ELF5 (Homo sapiens, UniProt Q9UKW6-2 1-255); conditions: protein: recombinant; tags: N-terminal GST; dsDNA, one strand shown
# T11 sequence: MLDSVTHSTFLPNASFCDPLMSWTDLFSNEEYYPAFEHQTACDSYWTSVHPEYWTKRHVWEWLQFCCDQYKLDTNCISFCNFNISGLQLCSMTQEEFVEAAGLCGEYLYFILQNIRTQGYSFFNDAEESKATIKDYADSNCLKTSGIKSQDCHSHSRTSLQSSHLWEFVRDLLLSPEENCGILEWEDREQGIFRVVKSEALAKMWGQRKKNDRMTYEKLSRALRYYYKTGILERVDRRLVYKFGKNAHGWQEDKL
# Procedure, shortened: as §1
# ETV3 = target: T12, ETV3 (Homo sapiens, UniProt P41162-2 1-143); conditions: protein: recombinant; tags: N-terminal GST; dsDNA, one strand shown
# T12 sequence: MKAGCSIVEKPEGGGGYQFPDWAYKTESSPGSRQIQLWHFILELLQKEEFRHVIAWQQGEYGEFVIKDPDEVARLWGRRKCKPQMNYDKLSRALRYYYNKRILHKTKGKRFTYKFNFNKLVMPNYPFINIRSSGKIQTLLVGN
# Procedure, shortened: as §1
# ETV6 = ETV6 (Homo sapiens, UniProt P41212 1-452); conditions: protein: recombinant; tags: N-terminal GST; dsDNA, one strand shown
# Procedure, shortened: as §1
# ELF4, sequence (Q99607 whole entry): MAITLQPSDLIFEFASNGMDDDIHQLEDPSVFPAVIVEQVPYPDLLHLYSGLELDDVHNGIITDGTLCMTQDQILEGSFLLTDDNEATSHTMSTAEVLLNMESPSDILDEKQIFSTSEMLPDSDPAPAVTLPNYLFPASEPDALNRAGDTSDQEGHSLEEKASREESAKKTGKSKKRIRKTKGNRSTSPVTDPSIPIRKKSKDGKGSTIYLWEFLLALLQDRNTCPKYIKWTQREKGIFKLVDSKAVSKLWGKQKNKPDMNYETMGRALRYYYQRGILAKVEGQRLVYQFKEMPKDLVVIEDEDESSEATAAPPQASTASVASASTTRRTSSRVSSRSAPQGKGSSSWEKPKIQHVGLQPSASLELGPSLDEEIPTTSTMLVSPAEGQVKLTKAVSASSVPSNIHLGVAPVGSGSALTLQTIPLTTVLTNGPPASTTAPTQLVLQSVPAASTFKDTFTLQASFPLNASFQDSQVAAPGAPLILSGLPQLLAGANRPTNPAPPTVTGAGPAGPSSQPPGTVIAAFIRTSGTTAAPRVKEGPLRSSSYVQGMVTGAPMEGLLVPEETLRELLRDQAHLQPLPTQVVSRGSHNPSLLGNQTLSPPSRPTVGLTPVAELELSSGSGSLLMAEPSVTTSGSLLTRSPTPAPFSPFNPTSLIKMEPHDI
# CRX, sequence (O43186 whole entry): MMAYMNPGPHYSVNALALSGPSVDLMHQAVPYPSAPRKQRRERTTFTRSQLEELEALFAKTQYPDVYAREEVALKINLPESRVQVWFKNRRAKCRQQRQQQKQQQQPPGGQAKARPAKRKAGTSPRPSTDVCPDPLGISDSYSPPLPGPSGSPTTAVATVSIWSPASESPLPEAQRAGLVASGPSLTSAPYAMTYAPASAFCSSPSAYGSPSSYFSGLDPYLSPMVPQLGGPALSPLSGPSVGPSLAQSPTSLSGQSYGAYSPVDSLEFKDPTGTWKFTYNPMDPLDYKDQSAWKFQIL
# ETV6, sequence (P41212 whole entry): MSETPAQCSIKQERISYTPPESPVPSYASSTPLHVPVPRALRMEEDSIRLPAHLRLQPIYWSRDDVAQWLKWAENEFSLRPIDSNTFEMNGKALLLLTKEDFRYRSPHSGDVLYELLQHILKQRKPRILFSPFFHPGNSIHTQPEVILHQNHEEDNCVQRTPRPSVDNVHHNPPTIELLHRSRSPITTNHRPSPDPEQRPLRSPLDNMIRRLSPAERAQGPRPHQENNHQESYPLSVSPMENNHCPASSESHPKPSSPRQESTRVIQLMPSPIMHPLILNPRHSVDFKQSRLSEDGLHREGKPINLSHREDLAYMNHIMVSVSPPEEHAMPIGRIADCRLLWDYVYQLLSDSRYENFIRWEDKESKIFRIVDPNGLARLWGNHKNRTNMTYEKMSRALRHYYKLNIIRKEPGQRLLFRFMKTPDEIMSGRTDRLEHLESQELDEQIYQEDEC
# ETV1, sequence (P50549 whole entry): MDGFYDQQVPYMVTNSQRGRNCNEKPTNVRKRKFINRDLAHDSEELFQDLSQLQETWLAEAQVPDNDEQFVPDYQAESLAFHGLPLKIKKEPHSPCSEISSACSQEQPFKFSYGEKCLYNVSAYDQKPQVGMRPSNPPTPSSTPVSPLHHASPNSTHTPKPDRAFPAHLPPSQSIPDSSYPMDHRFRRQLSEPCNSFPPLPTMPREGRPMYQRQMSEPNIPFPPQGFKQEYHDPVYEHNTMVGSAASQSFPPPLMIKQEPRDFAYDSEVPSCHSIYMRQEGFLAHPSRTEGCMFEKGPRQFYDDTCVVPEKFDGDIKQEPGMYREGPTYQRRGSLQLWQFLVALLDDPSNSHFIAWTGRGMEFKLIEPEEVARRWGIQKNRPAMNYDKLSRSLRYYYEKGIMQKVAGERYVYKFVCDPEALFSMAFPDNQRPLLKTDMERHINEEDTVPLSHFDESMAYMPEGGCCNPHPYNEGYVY
# HSF1, sequence (Q00613 whole entry): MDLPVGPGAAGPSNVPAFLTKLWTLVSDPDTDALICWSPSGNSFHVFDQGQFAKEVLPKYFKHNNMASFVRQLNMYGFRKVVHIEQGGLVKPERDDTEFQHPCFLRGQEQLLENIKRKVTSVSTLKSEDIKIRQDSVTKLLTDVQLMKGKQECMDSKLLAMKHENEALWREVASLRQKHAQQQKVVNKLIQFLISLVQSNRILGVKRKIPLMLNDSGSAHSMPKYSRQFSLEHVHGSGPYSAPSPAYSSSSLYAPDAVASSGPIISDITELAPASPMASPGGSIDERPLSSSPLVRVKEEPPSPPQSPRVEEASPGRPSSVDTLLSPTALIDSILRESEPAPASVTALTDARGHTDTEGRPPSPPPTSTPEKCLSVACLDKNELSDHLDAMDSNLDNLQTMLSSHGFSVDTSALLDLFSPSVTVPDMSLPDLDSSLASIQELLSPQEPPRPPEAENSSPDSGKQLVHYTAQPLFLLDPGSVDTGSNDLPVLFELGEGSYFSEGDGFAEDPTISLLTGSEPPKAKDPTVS
# ETV5, sequence (P41161 whole entry): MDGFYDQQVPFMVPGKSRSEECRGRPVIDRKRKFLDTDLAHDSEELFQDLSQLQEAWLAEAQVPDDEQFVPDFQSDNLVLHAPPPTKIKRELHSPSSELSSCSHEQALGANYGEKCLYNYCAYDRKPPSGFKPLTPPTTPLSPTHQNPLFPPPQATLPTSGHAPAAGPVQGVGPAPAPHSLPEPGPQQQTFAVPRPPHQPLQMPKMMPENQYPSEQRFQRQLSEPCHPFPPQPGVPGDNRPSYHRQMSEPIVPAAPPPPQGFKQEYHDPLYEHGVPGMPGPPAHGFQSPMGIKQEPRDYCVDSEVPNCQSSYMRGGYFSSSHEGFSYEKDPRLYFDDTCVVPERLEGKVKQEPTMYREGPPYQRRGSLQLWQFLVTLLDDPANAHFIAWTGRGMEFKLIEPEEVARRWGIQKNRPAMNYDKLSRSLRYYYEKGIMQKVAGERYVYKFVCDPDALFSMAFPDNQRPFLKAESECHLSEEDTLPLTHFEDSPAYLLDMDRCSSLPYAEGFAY
sequence,measurement,setting,value
GAACAA,binding signal,FEV,"1.11 fold enrichment (6-mer frequency, TF over GST control)"
same,binding signal,ETV5,"1.18 fold enrichment (6-mer frequency, TF over GST control)"
same,binding signal,HSF1,"1.5 fold enrichment (6-mer frequency, TF over GST control)"
same,binding signal,SPIC,"1.23 fold enrichment (6-mer frequency, TF over GST control)"
same,binding signal,ELF4,"1.2 fold enrichment (6-mer frequency, TF over GST control)"
same,binding signal,ELK4,"1.16 fold enrichment (6-mer frequency, TF over GST control)"
same,binding signal,ETV2,"1.28 fold enrichment (6-mer frequency, TF over GST control)"
same,binding signal,ELF3,"1.22 fold enrichment (6-mer frequency, TF over GST control)"
same,binding signal,CRX,"1.06 fold enrichment (6-mer frequency, TF over GST control)"
same,binding signal,ETV1,"1.21 fold enrichment (6-mer frequency, TF over GST control)"
same,binding signal,ERF,"1.24 fold enrichment (6-mer frequency, TF over GST control)"
same,binding signal,ETV3L,"1.2 fold enrichment (6-mer frequency, TF over GST control)"
same,binding signal,ETS2,"1.22 fold enrichment (6-mer frequency, TF over GST control)"
same,binding signal,SPDEF,"1.14 fold enrichment (6-mer frequency, TF over GST control)"
same,binding signal,ETV7,"1.17 fold enrichment (6-mer frequency, TF over GST control)"
same,binding signal,ELF5,"1.23 fold enrichment (6-mer frequency, TF over GST control)"
same,binding signal,ETV3,"1.18 fold enrichment (6-mer frequency, TF over GST control)"
same,binding signal,ETV6,"1.25 fold enrichment (6-mer frequency, TF over GST control)"
